# Source: PubChem BioAssay
# ELG1 genotox: inducers of genotoxicity in HEK293T ELG1-luciferase cells | HEK293T ELG1-luciferase reporter, luminescence, 16 h | Potency, µM (doses to about 46 µM), usual class: activators | actives 1.3% (n = 330,000); note: nearly all actives have a fitted effect of over 60% in size
#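 Cells (2,000/well) expressing the ELG1-luciferase fusion are dosed by pin tool and kept 16 hr at 37 °C, 5% CO2. Signal comes from ONE-Glo luciferase reagent after 30 min at room temperature.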
# SMN2 splice up: increases expression of the SMN2 splice variant. HEK293 SMN2-luciferase splicing reporter, luminescence, 30-36 h. Potency, µM (titrated, usually from 46.1 µM), usual class: activators. actives 2.8% (n = 210,000). AID 1458; note: nearly all actives have a fitted effect of over 55% in size
#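 qHTS luciferase splicing reporter: luminescence rises when SMN2 exon 7 is included in transfected HEK293 cells. Compound exposure lasted 30-36 h at 37C, with 4.5 mM final sodium butyrate as control, followed by a ONE-Glo read.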
# Rab9 prom act: Rab9 promoter activation; Huh7 Rab9 promoter-luciferase reporter, luminescence, 24 h; actives 2.8% (n = 320,000); Potency, µM (top dose mostly 9.22 µM), hits mostly activators; AID 485297; note: nearly all actives have a fitted effect of over 60% in size
#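 Cells were plated at 1500 per well in reduced-serum medium with 10% FBS and left 2 h. Compound in DMSO was then added for 24 h at 37 °C. Reporter signal was read by luminescence after 10 min with luciferase detection reagent.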
# FLuc modulator: counter-screen for miR-21 project: firefly luciferase inhibitors or activators. P08659. purified FLuc, Km substrates, luminescence inhibition. Potency, µM (highest dose often 57.5 µM), hits mostly inhibitors. actives 6.9% (n = 360,000); note: nearly all actives have a fitted effect of over 55% in size
# Target sequence (P08659 whole entry, looked up): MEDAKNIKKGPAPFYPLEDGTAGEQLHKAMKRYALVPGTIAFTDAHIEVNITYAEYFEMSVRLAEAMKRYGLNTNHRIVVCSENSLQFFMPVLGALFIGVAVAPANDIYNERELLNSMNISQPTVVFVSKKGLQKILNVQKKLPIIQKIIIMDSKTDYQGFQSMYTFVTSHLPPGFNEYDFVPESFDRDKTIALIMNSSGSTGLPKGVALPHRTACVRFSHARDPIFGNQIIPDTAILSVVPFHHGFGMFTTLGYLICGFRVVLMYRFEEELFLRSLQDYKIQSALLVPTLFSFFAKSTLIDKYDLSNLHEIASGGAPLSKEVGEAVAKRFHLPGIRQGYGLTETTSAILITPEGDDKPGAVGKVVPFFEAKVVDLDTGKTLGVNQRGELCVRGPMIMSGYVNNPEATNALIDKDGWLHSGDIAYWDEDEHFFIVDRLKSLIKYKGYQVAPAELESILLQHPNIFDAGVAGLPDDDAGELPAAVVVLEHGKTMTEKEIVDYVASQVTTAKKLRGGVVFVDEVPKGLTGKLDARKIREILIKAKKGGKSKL
#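 Purified P. pyralis luciferase (10nM final) with 10uM D-luciferin and 10uM ATP (Km levels) in 50mM Tris acetate pH 7.5, 10mM Mg acetate, 0.01% Tween-20, 0.05% BSA; qHTS 6-point titration, ~60 µM downward; luminescence read.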
# NPC1 prom act: activates the NPC1 promoter; Huh7 NPC1 promoter luciferase reporter, 24 h; AID 485313; actives 2.4% (n = 320,000); Potency, µM (doses to about 9.22 µM), actives largely listed as activators; note: nearly all actives have a fitted effect of over 60% in size
#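 Stably transfected Huh7 (NPC1 promoter→luciferase), 1500 cells/well in Opti-MEM + 10% FBS, 2 h settle, then compound 24 h at 37 °C. Luminescence after 10 min with Amplite reagent.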
# Hits are given with their value; 0 = inactive; ? = inconclusive; - = no result shown; [ ] = dose if it differs, or a comment. Shown are actives, neighbours in structure and some others; about 7.5% of the full set was active somewhere. Calls come from the whole dose curve; as a rule, active = well fitted curve in the direction sought with a large enough effect; inconclusive = small, poorly fitted or top-dose-only effect, or another doubt; inactive = no such curve, though single readings can be large; an effect the other way counts as inactive or inconclusive.
SMILES,ELG1 genotox,SMN2 splice up,Rab9 prom act,FLuc modulator,NPC1 prom act
CC(=O)CSc1ncnc2sc3c(c12)CCC(C)C3 (centres undefined),0,0,0,15µM,0
Cc1ccc(Nc2nc(-c3sc(NC(=O)c4ccco4)nc3C)cs2)cc1,0,0,0,16.9µM,0
COc1ccc2c(/C=N/Nc3ccc(C(=O)O)cc3)c[nH]c2c1,?,-,1.41µM,1.35µM,0.794µM
Cc1cccc(C(=O)Nc2nc(-c3nnn(-c4cc(F)ccc4F)c3C)ns2)c1,-,-,-,0,-
Cc1ccnc(NC(=O)c2ccc(Cl)c(S(=O)(=O)N3CCCC3)c2)c1,?,-,?,19µM,?
S=c1[nH]c(-c2ccccc2)cn1/N=C/c1cccs1,0,-,?,0,1.4µM
Cn1cc(/C=C(\C#N)C(=O)Nc2ccccc2O)c2ccccc21,0,-,?,?,0
COc1cccc(-c2nc(CCl)cs2)c1OC,0,0,0,16.9µM,0
O=c1c(O)c(-c2cccs2)oc2ccc(Cl)cc12,0,?,0,?,0
CN1CCN(C(=O)c2cc(COc3c(F)cccc3F)on2)CC1c1ccccc1 (centres undefined),0,-,0,?,0
COc1cc(/C=N/NC(=Nc2ccc(C)cc2)c2nc3ccccc3s2)ccc1O,2.6µM,0,?,2.7µM,0
O=c1c2[nH]c3ccccc3c2nc(SCc2ccccc2F)n1-c1ccc(F)cc1,-,-,-,0,-
COc1ccc(-c2csc(NC(=O)c3c(C)noc3C)n2)cc1,0,-,0,?,0
Cc1ccc(CSc2nnc(Nc3ccc(C)cc3)s2)cc1,0,0,0,0,0
O=C(/C=C/c1ccco1)Nc1cccnc1,?,?,?,19µM,?
COc1ccc(-n2nc(C(=O)NCC(=O)N3CCN(c4ccccc4)CC3)c3ccccc3c2=O)cc1OC,0,-,0,0.85µM,?
Cc1nc2ccc(NC(=O)c3ccc(Cl)nc3)cc2s1,0,-,0,?,0
Cc1cccc(C(=O)O/N=C(\N)c2ccccn2)c1,2.59µM,-,3.98µM,0.269µM,1.58µM
CC(C)(C)c1ccc(/C=C2\CCn3c2nc2cc(C(=O)O)ccc2c3=O)cc1,0,-,0,0,0
O=C(/C=C/c1ccc(-c2ccccc2)o1)c1ccccc1,?,-,0,6.7µM,?
CCOc1cc(/C=N/Nc2nncc(-c3ccccc3)n2)ccc1O,0,0,0,0,0
O=C(CNc1cc(S(=O)(=O)N2CCCC2)ccc1OCC(F)(F)F)Nc1cc(Cl)cc(Cl)c1,0,0,0,0,0
CCn1nnnc1SCC(=O)c1ccc(C)cc1,?,0,?,15µM,?
CC(C)CC(=O)N1CCC(N2CCN(c3ccccc3)CC2)CC1,0,0,0,0,0
Cc1ccccc1C(=O)N/N=C/c1cccc2ccccc12,0,-,0[1.84 µM],5.4µM,0
SMILES,ELG1 genotox,SMN2 splice up,Rab9 prom act,FLuc modulator,NPC1 prom act
CCC(C(=O)NCCc1ccccc1)n1nc(C)c2sc3ccccc3c2c1=O (centres undefined),-,-,-,19µM,-
COC(=O)c1ccc(-c2cc(C(=O)O)c3cc4c(cc3n2)OCCO4)cc1,?,0,0,4.8µM,0
Cn1ncc2c(Nc3ccc(Cl)cc3)ncnc21,0,-,0,?,0
COc1ccc(C2=NCC(CSc3nnc(-c4ccc5c(c4)OCO5)o3)S2)cc1 (centres undefined),0,0,?,9.5µM,0
CN(CCc1ccccc1)C(=O)c1ccc(NC(=O)Cc2cccc([N+](=O)[O-])c2)cc1,0,-,-,-,-
Cc1nc2cc(N=NC3=C(O)CCCC3=O)ccc2s1,?,?,0,13µM,0
O=C(NCCc1ccc(Cl)cc1)C1CCN(C(=O)c2ccc(F)cc2)CC1,0,-,0,0,0
Cc1ccc(-c2cc3nc(-c4ccccc4)cc(N)n3n2)cc1,?,7.1µM,1.8µM,?,?
COC(=O)C(C)Oc1cc(OC(C)C(=O)OC)c2c(C)c(Cl)c(=O)oc2c1 (centres undefined),0,0,0,0,0
COc1ccc(-c2cn(Cc3ccc(C)cc3)nn2)cc1,?,-,2.8µM,?,4µM
Cc1ccc(-c2cc(C(=O)N/N=C/c3ccc([N+](=O)[O-])o3)c3ccccc3n2)o1,0,-,?,0.301µM,?
COc1cccc(COC(=O)c2ccc3c(c2)NC(=O)C(C)S3)c1OC (centres undefined),0,-,0,0,0
CCn1c(SCC(=O)N(C)C)nc2cc(S(=O)(=O)N3CCCCC3)ccc21,0,-,0,0,0
CC1OCC23CC[C@@]4(C)CCC(C)(C)C[C@H]4[C@]2(C)CCC12C3CC[C@@]1(C)C2C(=O)CC(=O)[C@@H]1C (some centres undefined),-,0,-,-,-
CC(O)CN=c1cc(-c2ccccc2)oc2ccc(Cl)cc12 (centres undefined),?,0,?,15.1µM,?
CCC(=O)Nc1cc(-c2nc3cc(C)cc(C)c3o2)ccc1C,-,0,-,1.69µM,-
CCn1c(=O)cc(OCC(=O)NCCCN2CCC(C)CC2)c2ccccc21,16µM,0,0,0,0
Cc1cc(C)cc(NS(=O)(=O)c2ccc(-n3cccn3)cc2)c1,-,-,-,0,-
N#Cc1ccccc1Cn1cc(/C=N/Nc2ccc([N+](=O)[O-])cn2)c2ccccc21,0,0,0,0,0
S=C(Nc1ccc(Br)cc1)Nc1ccc2c(c1)OCCO2,?,-,?,12µM,?
Cc1ccc(OCC(=O)Nc2ccon2)c([N+](=O)[O-])c1,10µM,-,3.2µM,8.5µM,3.2µM
COc1ccc(S(=O)(=O)Nc2cc(C(=O)NC3CCCCCC3)ccc2N2CCOCC2)cc1,0,0,0,0,0
CS(=O)(=O)N(CC(=O)NCc1ccccc1)c1ccc(Cl)cc1,0,-,0,0,0
Cc1ccc(O)c(NC(=O)c2cc([N+](=O)[O-])ccc2Cl)c1,0,0,0,0,0
CSc1cccc(NC(=O)/C=C/c2ccccc2)c1,0,?,2.24µM,4.78µM,3.16µM
SMILES,ELG1 genotox,SMN2 splice up,Rab9 prom act,FLuc modulator,NPC1 prom act
CCN(CC)S(=O)(=O)c1cccc(C(=O)N/N=C/c2cccc(O)c2O)c1,?,0,0,8.5µM,0
Nc1ccc(C(=O)OCC(=O)c2cccc([N+](=O)[O-])c2)cc1,0,0,0,24µM,0
COc1ccc2sc(NCc3ccccc3)nc2c1,?,-,3.55µM,6.01µM,2.24µM
Cc1ccc(NC(=O)c2ccc(-c3ccccc3)s2)cc1,-,0,-,0,-
COC(=O)N/N=C/c1cc(N=Nc2ccccc2Cl)ccc1O,0,-,?,6µM,?
Cc1cccc(NC(=O)c2cc(Cl)sc2Cl)c1C,0,0,0,0,0
O=C(COc1ccccc1)Nc1ccc2c(c1)nc1n2CCSC1,?,0,4µM,21µM,?
Cc1csc2nc(-c3cccc(NS(C)(=O)=O)c3)cn12,-,-,-,27µM,-
Cc1ccc(OCCCn2ccnc2)cc1C,0,0,0,0,0
CCSc1ccc(-c2cccc([N+](=O)[O-])c2)nn1,?,?,3.16µM,?,?
CC(=O)c1ccc(Nc2nc3ccccc3nc2NS(=O)(=O)c2cccs2)cc1,0,-,0,19µM,0
COc1cc(C2N=C(c3ccccc3)NO2)cc(Br)c1O (centres undefined),0,0,0,?,0
CCOC(=O)C1CCN(C(=O)c2ccc(C)c(NC(=O)c3nsc4ccccc34)c2)CC1,-,-,-,0,-
COc1ccc(/C=N/NC(=O)c2sc(C)nc2C)cc1,0,0,0,?,0
